Compounds with a hit are over-represented: about 3.8% of the library has one in this group of screens.
Beta apoptosis: blocks beta cell apoptosis; INS-1E cytokine-induced death, ATP luminescence, 48 h; percent of positive-control rescue, neutral wells zero; 0.8% of 300,000 active; protection from apoptosis, % (test concentration not listed);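 active means Every replicate reaches about 75%, or at least half do and their mean reaches it too, limit read from the data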;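 further: 0% = cytokine-treated negative control wells and 100% = positive control rescue; higher means more ATP so stronger rescue from cytokine killing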
Mdm2 MdmX PPI: inhibitors of human Mdm2/MdmX interaction; O15151+Q00987; SaOS-2 split-luciferase Mdm2/MdmX complementation, luminescence; inhibition, % at 8 µM; 3% of 330,000 active; AID 485346;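 active means inhibition of at least 50% at 8 µM in the primary screen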
A1 inh: inhibitors of the anti-apoptotic protein A1, read as caspase activation; MEF A1-2A-BIM cells, Caspase-Glo 3/7 luminescence, 3 h; percent of clofoctol response, vehicle zero; caspase activation, % (concentration not given with the values); 0.066% of 330,000 active; AID 2462;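 active means over half of replicate activation scores above 10%, or exactly half above 10 with the replicate mean above 10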
697 NFkB inh: inhibitors of the PMA/ionomycin-induced NF-kB reporter in 697 B cells | 697 B-cell NF-kB luciferase reporter, 16 h | inhibition, % at 4 µM | 0.33% of 330,000 active | AID 435022; in the data active means inhibition above about 35%
NTR1 agonist: NTR1 (human) agonism; P30989; activation, % at 20 µM; NTR1-U2OS beta-arrestin-GFP spot imaging, agonist mode; 0.17% of 330,000 active;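 active means activation at or above 40% of the spot to cytoplasm intensity ratio, with at least 20 cells analyzed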;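 further: 0% = DMSO without peptide and 100% = 100 nM NTR1 peptide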
Jurkat NFkB inh: inhibitors of the PMA/ionomycin-induced NF-kB reporter in Jurkat cells; 0.53% of 330,000 active; inhibition, % at 4 µM; AID 435003; PMA/ionomycin-induced NF-kB luciferase reporter, luminescence; in the data active means inhibition above about 50%
Mdm2-MdmX conf: confirmation of human Mdm2/MdmX interaction inhibitors | inhibition, % at 8 µM | 55% of 10,000 active | Mdm2-MdmX binding, luminescent assay | shares compounds with Mdm2 MdmX PPI; in the data active means inhibition above about 40%
FLuc counter: counter-screen for Mdm2/MdmX inhibitors: full-length luciferase. shares compounds with Mdm2 MdmX PPI. SaOS-2 full-length luciferase counterscreen, luminescence. inhibition, % at 8 µM. 77% of 6,200 active;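 active means mean inhibition at 8 µM reaching about 37%, which flags the compound as non-specific, limit read from the data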;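 further: p53-null SaOS-2 cells with luciferase driven by a doxycycline-inducible promoter; compound on cells about two nights before reading with doxycycline added after day one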
Numbers without * were called inactive; / = no result shown.

SMILES | Beta apoptosis | Mdm2 MdmX PPI | A1 inh | 697 NFkB inh | NTR1 agonist | Jurkat NFkB inh | Mdm2-MdmX conf | others
Cn1nnnc1Sc1ncnc2scc(-c3ccc(Cl)cc3)c12 | -9 | 100* | 2 | -56 | 3 | 8 | 99* | FLuc counter=52*
COc1ccc(S(=O)(=O)N2c3ccccc3OCC2C)cc1 (centres undefined) | 26 | 47 | 1 | 5 | 3 | 42 | /
COc1ccc(S(=O)(=O)N2CCCC2CNC(=O)C(=O)NCc2ccccc2Cl)cc1 (centres undefined) | 5 | 23 | 1 | 0 | 1 | 5 | /
COc1ccc(CCNC(=O)C(=O)NCC2OCCN2S(=O)(=O)c2ccccc2)cc1OC (centres undefined) | -4 | -13 | 0 | -2 | -2 | 3 | /
CC(C)(C)OC(=O)C[C@H]1C/C=C\C[C@@H](CC(=O)NCCO)C(=O)N[C@H](Cc2ccccc2)COC1=O | / | 8 | / | -6 | 1 | -8 | /
N#C/C(=N\Nc1ccc(F)cc1)C(=O)C1CC1 | 6 | 17 | -2 | -17 | 1 | -8 | /
O=C(c1nnsc1S(=O)(=O)c1ccc(Cl)cc1)N1CCOCC1 | / | 95* | / | -8 | 1 | 47 | 68* | FLuc counter=19
O=C(CSc1nnc(-c2ccccc2)o1)NC1CCCC1 | 0 | 0 | 0 | 14 | 0 | -1 | /
COc1ccc(C(=O)NNC(=O)c2ccc(F)c(S(=O)(=O)N3CCOCC3)c2)cc1 | -6 | -1 | -1 | -15 | 1 | 2 | /
C=CCn1c(CNS(=O)(=O)c2ccc(Br)cc2)n[nH]c1=S | 1 | -10 | 0 | -16 | 0 | 8 | /
O=C(CSc1ccc(S(=O)(=O)N2CCOCC2)cn1)Nc1ccc(F)c(F)c1 | 6 | -20 | 1 | 1 | -2 | 21 | /
CCN1CCN(CCCNC(=O)c2ccc3c(Cl)c4c(nc3c2)CCCC4)CC1 | 14 | 73* | 0 | -24 | 0 | 2 | 46* | FLuc counter=43*
Nc1c(-c2ccccc2)nc(Cl)nc1-c1ccccc1 | -6 | 24 | -1 | 9 | 1 | 7 | /
CNc1ccc(C(=O)OCC(=O)Nc2ccnn2C(C)C)cc1[N+](=O)[O-] | -6 | -1 | 0 | 16 | -2 | 2 | /
COC(=O)C1=C(C)NC(C)=C(C(=O)O[C@@H]2CCCN(Cc3ccccc3)C2)[C@@H]1c1cccc([N+](=O)[O-])c1 | 4 | 54* | 1 | 2 | 17 | -1 | 20
CCCn1nc(C(=O)Nc2ccc(N3CCOCC3)cc2)c2ccccc2c1=O | -2 | 51* | 0 | -4 | 4 | 1 | 10
Cc1nn2c(NCc3ccccn3)c3c(nc2c1-c1ccccc1)CCC3 | 56 | 53* | 0 | 6 | 18 | -2 | 33 | FLuc counter=7
N/C(=N\OC(=O)c1ccc(F)cc1)c1ccc(Br)cc1 | 1 | 51* | -1 | -84 | 1 | -81 | -11
CCCC[C@@H](CNC)NC[C@H](Cc1ccc(O)cc1)NCCc1ccc(OCC)cc1 | 9 | 98* | 0 | 10 | 7 | 25 | 52* | FLuc counter=74*
COc1cccc(C(=O)Oc2c(Br)cc(Br)cc2/C=N/NC(=O)c2cc(C)[nH]n2)c1 | 81* | 59* | 0 | 30 | 0 | 13 | 55* | FLuc counter=20
COC(=O)[C@@]1(Cc2ccccc2)[C@H]2C(=O)N(Cc3ccccc3)C(=O)[C@H]2[C@H]2CN=C(SCC(=O)c3ccccc3)N21 | / | 54* | / | -1 | -1 | / | 55* | FLuc counter=50*
CCOC(=O)c1c(C)oc2c1cc(O)c1ccccc12 | -11 | -199 | 0 | -5 | -1 | 3 | /
CN(C)CCn1c(=O)n(Cc2ccco2)c(=O)c2c3c(sc21)CCCCC3 | 6 | -3 | 0 | 10 | 10 | 12 | /
COC(=O)c1ccc(NC(=O)c2ccc(NS(=O)(=O)c3cccc4cccnc34)cc2)cc1 | / | 27 | 0 | 2 | -1 | -20 | /
COC(=O)COc1cccc2c(=O)n(CC(=O)N3CCC(C)CC3)ccc12 | -1 | 4 | 0 | 3 | -1 | -10 | /
SMILES | Beta apoptosis | Mdm2 MdmX PPI | A1 inh | 697 NFkB inh | NTR1 agonist | Jurkat NFkB inh | Mdm2-MdmX conf | others
O=C(CSc1ccc(-c2ccccn2)nn1)Nc1ccc(F)c(F)c1 | 2 | 67* | 0 | 3 | 0 | 34 | 43* | FLuc counter=55*
C/C(=C\c1ccccc1)C(=O)c1c(C)cc(C)[nH]c1=O | 5 | 58* | 0 | 1 | 3 | -16 | -4
CCOC(=O)c1sc(NC(=O)c2cccc(S(=O)(=O)N(CC)CC)c2)cc1C | 1 | 10 | 0 | -37 | -2 | -34 | /
O=C(CCS(=O)(=O)c1ccc(F)cc1)Nc1nc(-c2ccncc2)cs1 | -12 | 89* | 1 | -25 | 0 | -20 | 68* | FLuc counter=34
O=c1[nH]c(-c2ccccc2)nn1-c1ccc(Br)cc1Br | 0 | -8 | 0 | -8 | 0 | 12 | /
O=C(N/N=C/c1c(-c2ccccc2)[nH]c2ccccc12)c1cccnc1 | 0 | 52* | 0 | 1 | 0 | -13 | 53* | FLuc counter=68*
COc1cc([N+](=O)[O-])cc(/C=N/NC(=O)c2ccc(C)nc2)c1O | -13 | 67* | -5 | -19 | 0 | -20 | 54* | FLuc counter=81*
COc1ccc(C2CC(c3ccc(C(F)(F)F)cc3)=NN2c2ccc(S(N)(=O)=O)cc2)cc1 (centres undefined) | / | 93* | / | 14 | 21 | / | -7
CCOc1ccc(Oc2c(/C=N/NC(=O)COc3ccccc3OC)c(C)nn2-c2ccccc2)cc1 | 8 | 56* | -1 | -12 | 11 | 4 | 1
CC(=O)Nc1nc2ccccc2[nH]1 | 0 | 8 | 0 | 7 | 0 | -2 | /
COc1ccc(N2CCN(C(=O)Cc3ccc(Cl)cc3)CC2)cc1 | / | 14 | 0 | -11 | 0 | 9 | /
Brc1ccc(N/N=C(/N=Nc2nn[nH]n2)c2ccccc2)cc1 | 96* | 77* | 0 | -51 | 3 | 15 | 85* | FLuc counter=14
Cc1noc(C)c1S(=O)(=O)N(C)C[C@H]1Oc2c(cccc2N(C)C)C(=O)N([C@H](C)CO)C[C@@H]1C | -4 | -25 | 1 | -7 | 1 | -1 | /
COc1cc2c(cc1NC(=O)/C=C/c1ccccc1)oc1ccccc12 | 9 | 2 | 0 | 13 | 2 | -32 | /

Screening results (PubChem)
